Test results taken from PubChem BioAssay AID1259240 (Keith Lab, Institute of Cancer Science, University of …, 2017).
A number with no mark means an inactive call. Active and inactive are the calls of the source. No stated cut-off is given here; in the data, active means fold change mostly below about -2 (no sharp cut-off); inactive means mostly above about -1.8.

Test: modulation of TERT promoter-driven luciferase – cell-based, luciferase reporter, human, primary screen (AID 1259240)
Settings: A2780 TERT promoter luciferase reporter, 16 h; at 20 µM, fold versus average of vehicle-only wells

Structure (SMILES) | fold change
COc1ccccc1-c1nc2s/c(=C3\C(=O)N(CC(=O)O)c4ccccc43)c(=O)n2n1 | 1.16
CCCCN1C(=O)C(O)(CC(=O)c2cccs2)c2ccccc21 (stereo unspecified) | -1.63
CCCN1CN=C(Nc2nc(C)c3ccc(C)cc3n2)NC1 | -2.8 (active)
CC(=O)c1ccc2c(c1)c1cc(C(C)=O)ccc1n2C | -1.83
Cc1nn(CC(=O)Nc2sc3c(c2C#N)CCCCC3)c(C)c1[N+](=O)[O-] | -1.25
COc1ccc(C2CC(=O)Nc3cc(OC)cc(OC)c32)c(OC)c1 (stereo unspecified) | -1.41
O=C1OC(Nc2ccc(F)cc2)c2ccccc21 (stereo unspecified) | -1.21
Cc1c(NC(=O)Nc2cccc(C#N)c2)c(=O)n(-c2ccccc2)n1C | -1.39
CCOC(=O)C1CCCN(c2c(NCC3COc4ccccc4O3)c(=O)c2=O)C1 (stereo unspecified) | 1.35
C=CCN(C(=O)C1CCC(CNS(=O)(=O)c2cccc3nsnc23)CC1)C1CCCCC1 (stereo unspecified) | -1.05
COCCNc1cc(C)nc2c(-c3ccc(Cl)cc3)c(C)nn12 | -1.07
O=C(Cn1c(=O)c(C(F)(F)F)nc2ccccc21)N1CCCC1 | -1.02
O=C(c1cncc(Br)c1)N1CCN(c2ccc(N3CCOCC3)nn2)CC1 | 1.24
Cn1cnc2c(sc3nc(N4CCOCC4)c4c(c32)CC(C)(C)OC4)c1=O | 1.1
CCOC(=O)c1[nH]c2ccc(F)cc2c1N | -1.48
CN(Cc1ccccc1)C(=O)C1CCCN(S(=O)(=O)c2ccc3c(c2)oc(=O)n3C)C1 (stereo unspecified) | -1.14
